MsrA inhibitor: inhibitors of bovine MsrA; purified bovine MsrA, absorbance read-out; inhibition, % at 15.5 µM; 360,000 tested, 0.75% active; AID 651718
OPRM1-OPRD1 ag: agonists of human mu-delta opioid receptor heterodimerization | activation, % at 9.3 µM | 340,000 tested, 0.3% active | P35372+P41143 | cells, OPRM1-OPRD1 heterodimerization, luminescence; in the data active means activation above about 18%
MsrA act: activators of bovine methionine sulfoxide reductase A | purified bovine MsrA, absorbance read-out | activation, % at 10.6 µM | 360,000 tested, 0.3% active; in the data active means activation above about 7.5%
OPRM1-OPRD1 inv: inverse agonists of human mu-delta opioid receptor heterodimerization; P35372+P41143; cell-based MOR-DOR heterodimer luminescence, inverse agonism; inhibition, % at 9.3 µM; 340,000 tested, 0.21% active; AID 504357; in the data active means inhibition above about 22%, passing the limit was not always enough
HTR5A inv ag: counter-screen for OPRM1-OPRD1 inverse agonists: human HTR5A inverse agonism; P47898; HTR5A cell line, luminescence; inhibition, % at 9.3 µM; 340,000 tested, 0.083% active; AID 504634; in the data active means inhibition mostly above about 23%, no sharp cut-off; inactive means mostly below about 18%
Target sequence (P47898 whole entry, looked up): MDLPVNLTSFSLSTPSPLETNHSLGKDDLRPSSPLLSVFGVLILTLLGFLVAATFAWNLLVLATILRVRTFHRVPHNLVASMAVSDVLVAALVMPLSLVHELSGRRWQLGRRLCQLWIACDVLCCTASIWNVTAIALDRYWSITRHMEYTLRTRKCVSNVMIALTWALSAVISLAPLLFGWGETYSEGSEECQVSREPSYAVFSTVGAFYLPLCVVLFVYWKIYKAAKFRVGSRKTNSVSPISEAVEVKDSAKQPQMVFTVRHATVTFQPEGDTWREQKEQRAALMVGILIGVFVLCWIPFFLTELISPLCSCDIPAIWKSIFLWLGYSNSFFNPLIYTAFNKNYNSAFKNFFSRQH
HTR5A ag ctr: activates human HTR5A in OPRM1-OPRD1 agonist counter-screen; 340,000 tested, 0.61% active; activation, % at 9.3 µM; HTR5A agonist assay, luminescence, cell-based; in the data active means activation mostly above about 9.5%, no sharp cut-off; inactive means mostly below about 7.6%
MsrA inh confirm: bovine MsrA inhibition, confirmed; shares compounds with MsrA inhibitor; purified bovine MsrA, absorbance read-out; inhibition, % at 15.5 µM; 2,300 tested, 41% active;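 further: coupled to thioredoxin reductase with NADPH and selenocystamine and DMSO as substrate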
Of the large screens only hits and unclear results are named; the others gave an inactive call (follow-up assays come after a bar, where shown). This is a sample that favours compounds with a hit; in the whole collection about 1.9% have one here. Unless noted, no stated cut-off is given here; in the data, active means inhibition above about 4.5%; inactive means the rest.

COc1cccc(/C=C2/Sc3ccc(C(=O)NC4CC4)cc3NC2=O)c1	none (no result: OPRM1-OPRD1 ag, MsrA act, OPRM1-OPRD1 inv, HTR5A inv ag, HTR5A ag ctr)
Cc1ccc(NC(=O)Cn2cccc2C2=NC(c3ccccc3)CO2)cc1C (stereo not given)	MsrA inhibitor 43 | MsrA inh confirm inactive
COc1cc([N+](=O)[O-])ccc1NC(=S)NNC(=O)c1ccc2c(c1)OCO2	MsrA inhibitor 4.7 | MsrA inh confirm inactive
Cc1ccc(C(=O)N/N=C/C=C/c2ccccc2)cc1	MsrA inhibitor 4.9 | MsrA inh confirm 4.6
O=c1oc2ccccc2c(NCc2ccccc2)c1[N+](=O)[O-]	MsrA inhibitor 5.8 | MsrA inh confirm 5.0
CC(=O)c1ccc2noc(-c3ccccc3)c2c1	none
O=c1oc2ccccc2c(NCc2ccc(Cl)cc2)c1[N+](=O)[O-]	none
COc1ccccc1-c1cc(C(F)(F)F)nc(N2CCOCC2)n1	MsrA inhibitor 12.5 | MsrA inh confirm 13.4
CC1CCCN(C(=O)Nc2ccc([N+](=O)[O-])cc2)C1 (stereo not given)	none (no result: OPRM1-OPRD1 ag, MsrA act, OPRM1-OPRD1 inv, HTR5A inv ag, HTR5A ag ctr)
COc1ccc(N=CC2=C(O)CC(c3ccccc3)CC2=O)c(OC)c1 (stereo not given)	none
CCCCCC(=O)N/N=C/c1cc(Br)c(O)c(OC)c1	MsrA inhibitor 5.5 | MsrA inh confirm inactive
O=C(OCc1ccccc1)N1CCC2CC1c1c(Cl)cccc12 (stereo not given)	MsrA inhibitor 5.6 | MsrA inh confirm inactive
CO[C@@H]1[C@H](O)CC[C@]2(O)CN(c3ccccc3)[C@](C)([C@H](O)CC=C(C)C)[C@@H]12	none (no result: OPRM1-OPRD1 ag, MsrA act, OPRM1-OPRD1 inv, HTR5A inv ag, HTR5A ag ctr)
CCSC1=N/C(=C\c2ccccc2)C(=O)N1c1ccc(OC)cc1	none
CNC(=S)N/N=C/c1ccc(-c2cccc(C(=O)O)c2)o1	MsrA inhibitor 4.9 | MsrA inh confirm 6.2
O=C(CSc1nccc(-c2cccs2)n1)Nc1ccc(Cl)cc1	none
O=C(Nc1ccccc1Cl)NC1(C(=O)NCCCN2CCOCC2)CCCCC1	none
CC(=NCc1cccc(Cl)c1)c1nc(-c2ccco2)oc1O	MsrA inhibitor 5.9 | MsrA inh confirm inactive
Nc1c([N+](=O)[O-])c(=O)oc2ccccc12	MsrA inhibitor 5.9 | MsrA inh confirm inactive
O=C(N/N=C/C=N/NC(=O)c1ccco1)c1ccco1	MsrA inhibitor 7.6 | MsrA inh confirm 6.1
FC(F)(F)c1cnc(N2CCN(C(=S)NCc3ccccc3)CC2)c(Cl)c1	none
COC(=O)[C@]12C[C@H](CC(=O)NCc3ccc(OC)c(OC)c3)C(=O)N(Cc3ccccc3)C1=C[C@H](C1CCCC1)O[C@@H]2C	none (no result: OPRM1-OPRD1 ag, MsrA act, OPRM1-OPRD1 inv, HTR5A inv ag, HTR5A ag ctr)
CC1(C)C=C(c2ccc(C=O)s2)CC(C)(C)N1C=O	MsrA inhibitor 4.8 | MsrA inh confirm inactive
CC(=O)N1CCN(c2ccc(N3CCN(C(C)=O)[C@H](C)C3)c(C)c2)[C@@H](C)C1	none (no result: OPRM1-OPRD1 ag, MsrA act, OPRM1-OPRD1 inv, HTR5A inv ag, HTR5A ag ctr)
CC1(C(=O)NCc2ccccc2Br)CCN1Cc1ccc(-c2ccccc2)o1 (stereo not given)	none (no result: OPRM1-OPRD1 ag, OPRM1-OPRD1 inv, HTR5A inv ag, HTR5A ag ctr)
Cc1ccsc1/C=N/NC(=O)c1ccco1	MsrA inhibitor 5.6 | MsrA inh confirm 5.8
O=C1NC(=O)/C(=C/c2ccc(O)cc2)S1	MsrA inhibitor 4.9 | MsrA inh confirm 4.6
OCCc1ccc(O)cc1	none
CCCS(=O)(=O)N1CCCC(C(=O)NCCCOC(C)C)C1 (stereo not given)	none
CCOC(=O)C1(CCOc2ccccc2)CCN(Cc2ccc(O)c(Cl)c2)CC1	none
Cc1cc(C)nc(NS(=O)(=O)c2ccc(N/C=C3\CCCC3=O)cc2)n1	MsrA inhibitor 5.2 | MsrA inh confirm 5.5
CC(C)C[C@@H]1COc2cccc(N3CCCCC3)c2S(=O)(=O)N1	none (no result: OPRM1-OPRD1 ag, MsrA act, OPRM1-OPRD1 inv, HTR5A inv ag, HTR5A ag ctr)
Cc1ccc(C2NC(=S)NC3=C2C(=O)CC(C)(C)C3)cc1 (stereo not given)	MsrA inhibitor 4.8 | MsrA inh confirm inactive
CCCCCCCCCCCCCCCC[n+]1ccc(C(N)=O)cc1	none
CCOc1ccc(S(=O)(=O)N/N=C(\C)c2ccc(OC)cc2OC)cc1	none
O=C(c1ccco1)c1cc2c(ccc3ccccc32)oc1=O	MsrA inhibitor 12.8 | MsrA inh confirm 27.8
COc1cc(/C=N/NC(=O)C(=O)NCc2ccco2)cc(Br)c1O	MsrA inhibitor 6.0 | MsrA inh confirm inactive
Cc1cc(/C=C(/C#N)c2nc3ccccc3[nH]2)c(C)n1-c1cccc([N+](=O)[O-])c1	none
CCn1cc(/C=C(\NC(=O)c2ccccc2F)C(=O)NCCN2CCOCC2)c2ccccc21	MsrA inhibitor 5.3 | MsrA inh confirm inactive
CCCCNC(=O)c1nc(-c2cccs2)oc1-c1ccc(Cl)cc1	none (no result: OPRM1-OPRD1 ag, MsrA act, OPRM1-OPRD1 inv, HTR5A inv ag, HTR5A ag ctr)

From PubChem BioAssay
